Results filed as inconclusive are left out. A call without a number means that no potency is given here. The source made the active and inactive calls. Calls come from the whole dose curve; as a rule, active = well fitted inhibition curve with a large enough effect; inconclusive = small, poorly fitted or top-dose-only effect; inactive = no such curve, though single readings can be large or run the other way.
Assay: Acumen qHTS Assay for Inhibitors of the mTORC1 Signaling Pathway in WT MEF Cells: Hit Validation; note: nearly all actives have a fitted effect of over 60% in size
Conditions: Acumen imaging; series mostly up to 37.3 µM
Summary of the method: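 Read-out is immunofluorescent phospho-rpS6 (Ser235/236) normalised to PI-stained cell number, reported as % active cells using a 7.5 nM rapamycin threshold. Cells: WT or Tsc2-/-, p53-/- MEFs, compound-exposed 24 h at 37C; PI count also tracks viability.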
For `Cc1ccc2nc(/C(C#N)=C/c3ccc(-c4ccc(F)cc4F)o3)[nH]c2c1`, the Potency was 4.14 µM (active).
For `CCOc1ccc(CC(=O)NC2CC(=O)N(c3ccc4c(c3)OCCO4)C2)cc1` (stereo not given), the Potency was “inactive”.
With `Cc1cc(C)c(/C=C2\C(=O)Nc3ccccc32)[nH]1` the Potency was “inactive”.
With `COc1ccc(-c2nc(CCNC(=O)c3c(F)cccc3Cl)cs2)cc1` the Potency was “inactive”.
For `CCS(=O)(=O)c1ncc(Cl)c(C(=O)N2CCN(c3cccc(Cl)c3)CC2)n1`, the Potency was 2.61 µM (active).
For `CCCS(=O)(=O)c1c(S(=O)(=O)CCC)c2cc(C(C)(C)C)ccn2c1C(=O)c1ccc(OC)c(OC)c1`, the Potency was “inactive”.
In the case of `CCN(c1ccccc1)S(=O)(=O)c1ccc(NC(=O)c2nc(S(C)(=O)=O)ncc2Cl)cc1`, the Potency is reported as 1.04 µM (active).
For `CC(C)(C)OC(=O)N1CCC(c2c(C(=O)NCCN3CCC(Cc4ccccc4)CC3)cnn2-c2cccc(Cl)c2)CC1`, the Potency was 10.4 µM (active).
With `Cc1cc(OCC(=O)Nc2cc(-c3nc4ccccc4[nH]3)ccc2C)ccc1Cl` the Potency was “inactive”.
With `COc1cc(Cl)c(C)cc1NC(=O)C1CCN(c2nc3ccccc3n3cccc23)CC1` the Potency was “inactive”.
For `O=C(CSc1nc2c([nH]c3ccccc32)c(=O)n1-c1ccc(F)cc1)NC1CCCCC1`, the Potency was “inactive”.
For `Cc1c(C(=O)OC2CCC(C)CC2)[nH]c2c1C(=O)CC(c1ccc(F)cc1)C2` (stereo not given), the Potency was “inactive”.
For `COC(=O)c1ccccc1NC(=O)c1nc(S(=O)(=O)Cc2cccc(C)c2)ncc1Cl`, the Potency was 5.21 µM (active).
With `Cc1cc(C)c2oc(-c3cccc(NC(=O)COc4ccc([N+](=O)[O-])cc4)c3)nc2c1` the Potency was “inactive”.
For `CCOc1ccccc1NC(=O)Cn1c(=O)n(CCC(=O)NCc2ccc3c(c2)OCO3)c(=O)c2ccccc21`, the Potency was “inactive”.
For `O=C(CN1C(=O)C(c2ccc(F)cc2)=NC12CCCCCC2)Nc1ccccc1Cl`, the Potency was “inactive”.
For `CCCCS(=O)(=O)c1nc(-c2ccc(Br)cc2)cc(-c2ccccc2)c1C#N`, the Potency was 5.21 µM (active).
With `CCCCOc1ccc(Cn2c(=O)sc3ccccc32)cc1` the Potency was “inactive”.
In the case of `CCN(CC)CCNC(=O)c1ccc(Cn2c(=O)c3cccn3c3cccnc32)cc1`, the Potency is reported as “inactive”.
With `Cc1cccc(C(=O)Nc2c(C(=O)NCc3ccc(Cl)cc3)sc3nc(C)cc(C)c23)c1` the Potency was “inactive”.
In the case of `CC(C)S(=O)(=O)c1oc(-c2cccs2)nc1S(=O)(=O)c1ccc(F)cc1`, the Potency is reported as 0.826 µM (active).
In the case of `Cc1cccc(NC(=O)c2nc(S(C)(=O)=O)ncc2Cl)c1`, the Potency is reported as 1.65 µM (active).
With `COc1ccccc1NC(=O)C1=C(C)Nc2nc(SCc3ccccc3)nn2C1c1cccs1` (stereo not given) the Potency was “inactive”.
With `CCSc1oc(-c2ccc(F)cc2)nc1S(=O)(=O)c1ccc(C)cc1` the Potency was “inactive”.
For `CC1CCCCN1c1nnc(NC(=O)Nc2ccccc2F)s1` (stereo not given), the Potency was “inactive”.
With `COc1cc(NC(=O)CSc2ccc(-c3ccccn3)nn2)cc(OC)c1` the Potency was “inactive”.
In the case of `CCN(CC)CCCNc1sc(S(=O)(=O)c2ccccc2)nc1S(=O)(=O)c1ccc(Cl)cc1`, the Potency is reported as 16.5 µM (active).
With `CC(C)(C)c1ccc(S(=O)(=O)N2CCC(c3ccncc3)CC2)cc1` the Potency was “inactive”.
With `COc1ccc(S(=O)(=O)N(Cc2nc(-c3cccc(C)c3)no2)C2CCCCC2)cc1` the Potency was “inactive”.
In the case of `COc1ccc(NC(=O)c2ccco2)cc1NC(=O)COc1ccccc1Cl`, the Potency is reported as “inactive”.
With `COc1ccc(-c2ccc(CCC(=O)O)n2-c2ccccc2O)cc1` the Potency was “inactive”.
In the case of `Cn1nnnc1SCCCNCc1cc(Cl)ccc1OCc1ccc(F)cc1`, the Potency is reported as “inactive”.
For `CCc1ccc(NC(=O)Cn2c(=O)n(-c3ccc(OC)cc3)c(=O)c3ccc(C(=O)NCc4ccc(C)cc4)cc32)cc1`, the Potency was 10.4 µM (active).
With `NC(=O)c1ccccc1NC(=O)c1ccc(-c2ccc(Br)cc2)o1` the Potency was “inactive”.
With `CC(C)c1nnc(NC(=O)c2nc(S(=O)(=O)Cc3ccccc3)ncc2Cl)s1` the Potency was 5.21 µM (active).
In the case of `CCC(Sc1nncn2c1cc1oc(C)cc12)C(=O)Nc1ccc(F)cc1` (stereo not given), the Potency is reported as “inactive”.
For `Cc1cccc(C2C=C(c3ccc(C)c(C)c3)Nc3nnnn32)c1` (stereo not given), the Potency was 1.47 µM (active).
For `CCOc1ccc(CCNCc2c(C(=O)O)n(Cc3ccc(C)cc3)c3cc(OC)ccc23)cc1`, the Potency was “inactive”.
With `Cc1cccc(CS(=O)(=O)c2ncc(Cl)c(C(=O)NCc3ccccc3)n2)c1` the Potency was 13.1 µM (active).
With `Cc1ccc2nc(-c3cccc(NC(=O)c4cccc5ccccc45)c3)oc2c1` the Potency was “inactive”.

Reference: PubChem BioAssay AID651789 (National Center for Advancing Translational Sciences (NCATS), 2012)
Potency is the fitted concentration of half-maximal effect.
